Compound activity as filed in PubChem BioAssay.
Only a selection was taken, and hits are over-represented in it overall.
RE007 growth inh: less growth of the S. pombe RE007 Vpr strain; Potency, µM (highest dose often 92.2 µM), for the others: at the top dose activity change, negative = less growth, most hits filed as inhibitors; AID 651644; S. pombe RE007 Vpr strain, BacTiter-Glo ATP luminescence, 24 h; 360,000 tested, 0.21% active; active = well fitted falling curve with a large enough effect; inconclusive = small, poorly fitted or top-dose-only effect; inactive = no such curve, though single readings can be large or run the other way; also: potency is read from the fitted curve at half-maximal effect; % is scaled to controls: 0 for no effect and ±100 for the full control effect; nearly all actives have a fitted effect of over 50% in size
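Fission yeast strain RE007, carrying one chromosomally integrated HIV-1 vpr copy, was seeded at OD 0.01 in PMG+AL medium with 23 nL pinned compound. After 24 h at 30 °C and 99% humidity, viability was read by BacTiter-Glo luminescence.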
Shiga inhibitor: blocks Shiga toxin action in Vero cells; Vero cells, Shiga toxin protein synthesis inhibition reporter; inhibition, % at 38.7 µM; 290,000 tested, 9.2% active; AID 2315; in the data active = inhibition mostly above about 28%, no sharp cut-off; inactive = mostly below about 43%; also: 0% is about no effect
Tb PYK inh: T. brucei pyruvate kinase inhibition; Q57TT1; TbPYK enzyme, Kinase-Glo Plus ATP luminescence, 45 min; Potency, µM (top dose mostly 76.8 µM), inactives show at the highest dose activity, negative = inhibition, actives largely listed as inhibitors; 410,000 tested, 0.12% active; also: potency is read from the fitted curve at half-maximal effect; % is scaled to controls: 0 for no effect and ±100 for the full control effect; nearly all actives have a fitted effect of over 50% in size
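Screened from lowest to highest concentration, compounds were pinned into TbPYK/substrate mixtures, and ADP (130 uM final) was added. Plates sat at room temperature for 45 min prior to Kinase-Glo Plus detection by luminescence.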
LmPK inhibitor: blocks Leishmania mexicana pyruvate kinase activity | Q27686 | purified LmPK, Kinase-Glo ATP luminescence, 1 h | Potency, µM (series often up to 57.5 µM), for inactives: at the top dose activity change, negative = inhibition, most hits filed as inhibitors | 290,000 tested, 0.37% active; also: potency is read from the fitted curve at half-maximal effect; % is scaled to controls: 0 for no effect and ±100 for the full control effect
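Kinase-Glo luminescence read after 1 h RT reaction of 0.1 nM LmPK with 0.5 mM PEP and 0.1 mM ADP. Activity scaled between uninhibited and enzyme-free controls.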
Cycloheximide cs: counter-screen for Shiga toxin inhibitors: cycloheximide protein synthesis inhibition. cell reporter, cycloheximide protein synthesis inhibition counterscreen. max response, %. 300,000 tested, 12% active. AID 2314; in the data active = max response mostly above about 13%, no sharp cut-off; inactive = mostly below about 14%; also: read at 38.3 µM for the half of the compounds with a filed dose; 0% is about no effect
Giardia FBPA inh: inhibitors of Giardia lamblia fructose-1,6-bisphosphate aldolase; A8B2U2; purified Giardia FBPA; Potency, µM (top dose mostly 59.6 µM), for the others: at the highest dose activity, negative = inhibition, hits mostly inhibitors; 290,000 tested, 0.71% active; also: potency is read from the fitted curve at half-maximal effect; % is scaled to controls: 0 for no effect and ±100 for the full control effect; nearly all actives have a fitted effect of over 55% in size
Target sequence (A8B2U2 whole entry, looked up): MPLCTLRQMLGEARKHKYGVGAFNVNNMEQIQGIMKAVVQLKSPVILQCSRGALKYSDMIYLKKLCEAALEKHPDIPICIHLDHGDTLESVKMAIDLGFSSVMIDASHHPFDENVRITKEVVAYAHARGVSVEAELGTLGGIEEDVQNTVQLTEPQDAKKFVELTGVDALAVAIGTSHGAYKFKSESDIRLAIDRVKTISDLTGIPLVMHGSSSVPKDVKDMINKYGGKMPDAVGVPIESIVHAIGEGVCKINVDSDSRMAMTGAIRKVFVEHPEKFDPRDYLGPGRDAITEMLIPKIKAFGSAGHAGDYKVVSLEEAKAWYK
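Giardia FBPA (40 nM reagent) was preincubated 10 min at RT with compound (up to 57.5 uM final), then substrate plus GAPDH/TPI/NAD/arsenate coupling system with diaphorase/resazurin was added; resorufin fluorescence (525/598 nm) was read after 20 min.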
An asterisk follows results filed as active; i = inactive; u = inconclusive; x = no result shown; [ ] = another dose, or the depositor's remark. Unless noted, calls follow the shape of the dose curve; as a rule, active = well fitted curve in the direction sought with a large enough effect; inconclusive = small, poorly fitted or top-dose-only effect, or another doubt; inactive = no such curve, though single readings can be large; an effect the other way counts as inactive or inconclusive.

SMILES	RE007 growth inh	Shiga inhibitor	Tb PYK inh	LmPK inhibitor	Cycloheximide cs	Giardia FBPA inh
O=C(c1nc(-c2ccc(Cl)cc2)n2c1CCCCC2)N1CCN(c2ccc(F)cc2)CC1	x	x	-1%	x	x	x
COc1ccc(N(CC(=O)Nc2cccc3ccccc23)S(C)(=O)=O)cc1	10%	17	-4%	0%	12*	4%
CCOC(=O)CCc1cc(F)c(S(=O)(=O)N2CCN(S(=O)(=O)c3ccc4c(c3)OCCO4)CC2)cc1F	x	-7	x	x	-4	x
CCOC(=O)C1CCCN(C(=O)c2cc3c(=O)n4ccccc4nc3s2)C1 (configuration not stated)	2%	-25	11%	-12%	-1	x
CC(C)(C)c1ccc(-c2ncccc2O)cc1	-25%	69*	3%	-6%	32*	-20%
CC(=O)NCCNc1nc(-c2cccnc2)nc2ccccc12	x	x	x	x	x	-6%
COc1cc2cc(C#N)c(SCC(=O)N3CCOCC3)nc2cc1OC	-10%	-1	8%	1%	3	-9%
CCN1CCN(c2oc(/C=C/c3ccccc3)nc2C#N)CC1	-3%	38	-4%	1%	42*	u
COc1ccc(NC(=O)CN(C)S(=O)(=O)c2cccs2)cc1	-10%	40*	-7%	0%	29*	2%
COc1ccccc1CNC(=O)C1(c2cccs2)CCOCC1	x	x	-3%	x	x	x
Cc1cc(C)nc(Oc2ccc(Br)cc2Br)n1	13%	77*	1%	1%	25*	1%
Cc1ccnc(Nc2nc(-c3ccc(O)c(O)c3)cs2)c1	-3%	97*	-7%	u	40*	-23%
O=C(COc1ccc(Br)cc1Br)NC1CCS(=O)(=O)C1 (configuration not stated)	4%	x	1%	x	x	x
c1ccc2[nH]c(CSc3ncnc4c3oc3ccccc34)nc2c1	-16%	62*	7%	1%	16*	0%
CN1CCN(c2ncc3nc(-c4ccccc4)c(=O)n(CCC#N)c3n2)CC1	x	x	1%	x	x	-2%
CCN1C(=O)/C(=C/C=C2\C=CN(CC)c3ccccc32)SC1=S	-3%	-6	u	18µM*	11	u
Cc1cccc(-c2nc(C#N)c(N3CCCCCC3)o2)c1	8%	70*	1%	-13%	28*	-2%
c1coc(CN(Cc2ccco2)c2ncnc3c2oc2ccccc23)c1	-12%	40	-21%	1%	19*	-30%
CCC1CCCCN1C(=O)CSc1nc2c([nH]c3ccccc32)c(=O)n1-c1ccc(OC)cc1 (configuration not stated)	x	x	1%	x	x	x
COc1ccc2c(c1)C(c1cc(OC)c(OC)c(OC)c1)CC(=O)O2 (configuration not stated)	x	i	x	x	8	-11%[89.2 µM]
O=c1[nH]c(-c2ccco2)nc2sc3c(c12)CCCC3	x	91*	-7%	-5%	51*	1%
O=C1OC(c2cc(I)c(O)c(I)c2)(c2cc(I)c(O)c(I)c2)c2ccccc21	x	-2	-15%	x	1	-11%
CCN(CC)c1ccc(N)cc1	-28%	x	-3%	x	x	x
O=c1[nH]c(=S)[nH]c(O)c1N=Nc1ccc(OC(F)F)cc1	6%	37	-7%	-1%	19	1%
CC(C)C(=O)Nc1cccc(NC(=S)NC(=O)c2ccccc2Cl)c1	-10%	14	0%	10%	25*	-14%
SMILES	RE007 growth inh	Shiga inhibitor	Tb PYK inh	LmPK inhibitor	Cycloheximide cs	Giardia FBPA inh
COCCCNC(=S)NNC(=O)c1ccc2c(c1)OCO2	-10%	-1	3%	-4%	0	-5%
COc1ccc(CNc2nc3ccccc3s2)cc1OC	-22%	66*	4%	-1%	45*	-3%
COCCn1c(CNC(=O)c2cccc(N(C)C)c2)nc2cccnc21	x	x	-2%	x	x	x
CC(NC(=O)c1ccccc1)C(=O)N/N=C/c1ccc(O)cc1 (configuration not stated)	4%	9	-2%	3%[11.5 µM]	2	2%
Nc1ccccc1C(=O)NNC1=C(C(=O)C(F)(F)F)CCC1	3%	95*	0%	0%	46*	5%
CCOc1ccc(/C=N/OCC(=O)Nc2ccc(OCc3ccccc3)cc2)cc1OC	-26%	37	-18%	-6%	17*	2%
Nc1ccc(C#Cc2ccc3sc4ccccc4c(=O)c3c2)cc1	-14%	x	2%	x	x	x
COC(=O)C1=C(C)NC(=O)/C1=C\c1cc(C)n(-c2cc(C)cc(C)c2)c1C	10µM*	-6	-19%	-3%	-1	-27%
COc1ccccc1NS(=O)(=O)c1cccc(C(=O)N/N=C/c2ccc3c(c2)OCCO3)c1	8%	53*	38%	1%	28*	3%
CN1CCN(c2ncc3nc(CCc4ccccc4)c(=O)n(C)c3n2)CC1	x	x	x	x	x	0%
CC(=O)Nc1ccc(C23CC4CC(CC(C4)C2)C3)cc1	10%	26	1%	3%	14	-2%
COc1ccc(/C=N/Nc2ccccc2C(=O)O)cc1Cn1cc([N+](=O)[O-])cn1	-16%	56*	2%	5%	46*	1%
Cc1ccc(NC(=O)O/N=C/c2ccc(Br)cc2)cc1	-13%	37	-13%	0%	11*	3%
O=C(Nc1nc(-c2ccco2)c(-c2ccco2)s1)c1cnccn1	-5%	x	6%	x	x	x
O=C(Nc1nc(-c2ccccc2)cs1)NC1CCCCC1	-5%	48*	-2%	1%	34*	4%
CC1CCN(CCc2nc3cc(NC(=O)Nc4ccccc4)ccc3n2C)CC1	-10%	111*	-1%	5%	35*	2%
CC1CCN(C(=O)c2cc3c(=O)n(C)c4cc(Cl)ccc4c3s2)CC1	x	x	4%	x	x	x
c1ccc(-c2nnc3sc(-c4csc5c4CCCC5)nn23)cc1	-4%	-35	-20%	0%	13*	1%
COc1nc(-c2ccc(C)cc2)ccc1-c1noc(-c2cccnc2)n1	29%	8	-5%	-1%	-2	-1%
O=C1CC(c2ccccc2)Cc2[nH]c(=O)c(C(=O)Nc3ccc(OC(F)(F)F)cc3)cc21 (configuration not stated)	x	x	3%	x	x	x
CCOC(=O)c1csc(-c2ccc([N+](=O)[O-])cc2)n1	-7%	90*	-7%	-7%	40*	3%
Oc1ccc2ccccc2c1C=NCc1cn2ccsc2n1	-18%	15	-11%	3%	16	1µM*
NNc1nc(-c2ccccc2)nc2sc3c(c12)CCCC3	-9%	109*	-5%	-6%	62*	-12%
Clc1ccccc1C1CC(c2ccccc2)=Nc2ccccc2N1 (configuration not stated)	-8%	93*	0%	3%	43*	0%
CCN(CC)c1ccc(/C=C/c2ccc3ccc(OC)cc3[n+]2CC)cc1	u	-5	-29%	-25%	6	6%
O=C(c1ccccc1)N1CCN(Cc2ccccc2)CC1	11%	-2	16%	-4%	-3	-22%
CCOC(=O)CC(=O)Nc1nc2ccccc2s1	-5%	31	1%	4%	14	-1%
CCC(=O)N1CCc2cc(Br)cc(S(=O)(=O)N3CCCC(C(=O)Nc4cccc(F)c4)C3)c21 (configuration not stated)	x	x	-5%	x	x	x
